Screening results as filed in PubChem.
This excerpt belongs to a sample that is enriched for hits.
DUX4 txn inh – DUX4-mediated transcription inhibition. 0.8% of 37,000 active. activity change, negative = inhibition, % (concentration not given with the values). 293T-iDUX4 ZSCAN4-Gaussia luciferase reporter, 24 h; stronger effect = lower value. AID 1224904;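 active means mean inhibition of at least 10% in the main channel, exceeding the control channel by a set limit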;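 further: 0% = median of neutral control wells and -100% = median of positive control wells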
* = called active by the depositor; ! = not active in a repeat.

O=C(c1cccc(F)c1)N1CC[C@@H]2[C@H](CO)Nc3ccc(C#Cc4ccc(F)cc4)cc3[C@@H]21 was read as DUX4 txn inh -41.7*.
COCC#Cc1cnc2c(c1)C(=O)N([C@@H](C)CO)C[C@@H](C)[C@H](CN(C)Cc1ccc(-c3ccccc3)cc1)O2 was read as DUX4 txn inh -1.3.
For COc1ccc2c3c(n(C)c2c1)[C@H](CO)NCC31CCN(C(=O)Nc2ccc(F)cc2F)CC1 the results were DUX4 txn inh 10.2.
For C/C=C/c1ccc(C2[C@@H]3CN(S(=O)(=O)c4ccc(F)cc4)C[C@H]2N3)cc1 (stereo partly drawn) the results were DUX4 txn inh 1.6.
Screening Cc1ccccc1-c1ccc(C2[C@@H]3CN(S(=O)(=O)c4ccccc4)C[C@H]2N3)cc1 (stereo partly drawn) returned DUX4 txn inh -49.9*!.
`CO[C@@H]1CN(C)C(=O)c2ccc(NC(=O)c3cnccn3)cc2OC[C@@H](C)N(C(=O)C2CC2)C[C@@H]1C` gave DUX4 txn inh 1.1.
Screening N#Cc1cccc(-c2ccc(C3[C@@H]4CN(C(=O)C5CCOCC5)C[C@H]3N4)cc2)c1 (stereo partly drawn) returned DUX4 txn inh 1.1.
`CC=Cc1ccc2n(c1=O)C[C@@H]1[C@@H](CO)[C@H](C(=O)N(C)C)[C@H]2N1CC1CC1` (mixture of isomers) gave DUX4 txn inh 5.8.
`COc1ccccc1CN1CC[C@@H]2[C@@H](CO)Nc3ccc(-c4cccc(F)c4)cc3[C@@H]21` gave DUX4 txn inh -23.5*.
CCC(=O)N1CC2(CCN(Cc3ccncc3)CC2)c2c(n(C)c3cc(OC)ccc23)[C@@H]1CO was read as DUX4 txn inh 1.2.
For CC(C)CC#Cc1ccc([C@H]2[C@H]3CN(C(=O)c4cccc(F)c4)CC(=O)N3[C@H]2CO)cc1 the results were DUX4 txn inh -3.5.
`COc1ccc2c3c([nH]c2c1)[C@H](CO)N(Cc1ccncc1)CC31CN(C(=O)Cc2ccncc2)C1` gave DUX4 txn inh 12.4.
C[C@@H](O)C#Cc1ccc([C@H]2[C@@H](CO)N3CCCCN(C(=O)c4ccc5c(c4)OCO5)C[C@H]23)cc1 was read as DUX4 txn inh -32.2*.
Screening CC(C)CC#Cc1ccc([C@H]2[C@H](CO)N3C(=O)CN(C(=O)c4cccc(F)c4)C[C@@H]23)cc1 returned DUX4 txn inh -37.7*.
COc1ccccc1CN(C)C[C@@H]1OCc2ccccc2-c2c(n(C)c3ccccc23)C(=O)N([C@@H](C)CO)C[C@@H]1C was read as DUX4 txn inh -31.5*.
C[C@@H]1CN([C@@H](C)CO)C(=O)c2c(c3ccccc3n2C)-c2ccccc2CO[C@H]1CN(C)Cc1cccc2c1OCCCO2 was read as DUX4 txn inh -30.7*.
CC(=O)N1CC[C@@H]2[C@H]1c1cc(-c3cccc(F)c3)ccc1N[C@@H]2CO was read as DUX4 txn inh 22.0.
For C[C@@H]1CN([C@H](C)CO)C(=O)c2c(c3ccccc3n2C)-c2ccccc2CO[C@H]1CN(C)C the results were DUX4 txn inh 4.0.
Screening C[C@H](CO)N1C[C@H](C)[C@@H](CN(C)Cc2ccc(F)cc2)OCc2ccccc2-c2ccccc2C1=O returned DUX4 txn inh 16.4.
For COc1ccccc1-c1ccc(C2[C@@H]3CN(C(=O)c4ccncc4)C[C@H]2N3)cc1 (stereo partly drawn) the results were DUX4 txn inh 8.5.
C[C@@H]1CN([C@@H](C)CO)C(=O)c2cc(NS(=O)(=O)c3cccs3)ccc2O[C@@H]1CN(C)C(=O)Nc1ccc2c(c1)OCO2 was read as DUX4 txn inh 0.2.
For O=C(c1cnccn1)N1C[C@@H]2N[C@H](C1)C2c1ccc(/C=C/c2ccccc2)cc1 (stereo partly drawn) the results were DUX4 txn inh -5.4.
O=C(N[C@H]1CC[C@@H](CCNC(=O)C2CCOCC2)O[C@@H]1CO)c1ccccn1 was read as DUX4 txn inh 3.1.
For COc1ccc(S(=O)(=O)N(C)C[C@@H]2Oc3ccc(NC(=O)NC4CCCCC4)cc3CC(=O)N([C@@H](C)CO)C[C@@H]2C)cc1 the results were DUX4 txn inh -0.3.
Screening COc1ccc(-c2ccc(C3[C@@H]4CN(C(=O)c5cnccn5)C[C@H]3N4)cc2)cc1 (stereo partly drawn) returned DUX4 txn inh -32.2*.
Screening CO[C@H]1CC[C@H]2CCN(C)C(=O)[C@H](C)[C@H](OC)CN(C)C(=O)c3cc(C#N)ccc3OC[C@H]1O2 returned DUX4 txn inh -1.2.
CN1[C@@H]2Cn3c(ccc(-c4ccccc4)c3=O)[C@H]1[C@@H](C(=O)NC1CCCCC1)[C@@H]2CO was read as DUX4 txn inh 0.5.
CCN1[C@@H]2c3cccc(=O)n3C[C@@H]2[C@@H](CO)[C@@H]1C(=O)NC1Cc2ccccc2C1 was read as DUX4 txn inh 4.7.
COc1ccccc1NC(=O)N(C)C[C@@H]1OCc2ccccc2-c2c(n(C)c3ccccc23)C(=O)N([C@H](C)CO)C[C@H]1C was read as DUX4 txn inh 2.5.
COc1ccccc1NC(=O)N[C@@H]1CC[C@H](CCn2cc(-c3cccnc3)nn2)O[C@H]1CO was read as DUX4 txn inh -3.9.
For CO[C@@H]1CN(C)C(=O)c2ccc(NC(=O)c3cccc(F)c3)cc2OC[C@@H](C)N(CC2CC2)C[C@H]1C the results were DUX4 txn inh -4.5.
COc1ccccc1CNC(=O)C[C@@H]1C[C@@H]2c3cc(NC(=O)CN(C)C)ccc3O[C@@H]2[C@@H](CO)O1 was read as DUX4 txn inh 5.6.
Cc1ccccc1S(=O)(=O)N1C[C@@H]2N[C@H](C1)C2c1ccc(-c2cccc(C#N)c2)cc1 (stereo partly drawn) was read as DUX4 txn inh -71.5*!.
N#Cc1cccc(-c2ccc3c(c2)[C@H]2[C@H](CCN2Cc2ccncc2)[C@@H](CO)N3)c1 was read as DUX4 txn inh -47.3*.
`COc1ccc2c3c(n(C)c2c1)[C@@H](CO)N(CC1CC1)CC31CCN(C(=O)CC2CC2)CC1` gave DUX4 txn inh -1.9.
For CCCN1[C@@H]2Cn3c(ccc(-c4ccccc4OC)c3=O)[C@H]1[C@@H](C(=O)N1CCOCC1)[C@@H]2CO the results were DUX4 txn inh -1.1.
`O=S(=O)(c1ccccc1F)N1[C@@H]2CNC[C@H]1C2c1ccc(-c2ccncc2)cc1` (stereo partly drawn) gave DUX4 txn inh -2.0.
`CCCN1C[C@@H](C)[C@@H](OC)CN(C)C(=O)c2cc(NC(=O)CC)ccc2OC[C@H]1C` gave DUX4 txn inh -4.0.
For CC(C)[C@@H]1C(=O)N[C@@H](c2ccccc2)CC=CC[C@@H](C)Oc2ccccc2C(=O)N1C (mixture of isomers) the results were DUX4 txn inh 0.6.
`C[C@H](CO)N1C[C@H](C)[C@H](CN(C)Cc2ccc(O)cc2)OCc2ccccc2-c2ccccc2C1=O` gave DUX4 txn inh -2.9.
COc1ccc(S(=O)(=O)N2CCCCN3[C@H](CO)[C@@H](c4ccc(C#CC(C)C)cc4)[C@@H]3C2)cc1 was read as DUX4 txn inh 1.0.
For C(=C\c1ccc(C2[C@@H]3CN(Cc4nccs4)C[C@H]2N3)cc1)/c1ccccc1 (stereo partly drawn) the results were DUX4 txn inh -32.4*!.
For CC(=O)N1[C@@H]2c3ccc(C4=CCCC4)c(=O)n3C[C@H]1[C@H](CO)[C@H]2C(=O)NCc1ccccc1 the results were DUX4 txn inh -0.5.
